Reference: PubChem BioAssay AID2112 (National Center for Advancing Translational Sciences (NCATS), 2009)
The campaign covered roughly 240,000 compounds. About 15 (0.006%) were called active. The call rests on the fitted dose curve; in most records, active means well fitted inhibition curve with a large enough effect; inconclusive means small, poorly fitted or top-dose-only effect, or effect the other way, or another doubt; inactive means no such curve, though single readings can be large or run the other way. Not all results are given here.

molecular target: Lysosomal alpha-glucosidase (Homo sapiens) (UniProt P10253); test: qHTS Assay for Inhibitors and Activators of Human alpha-Glucosidase From Spleen Homogenate; settings: 4-MU-alpha-glucoside fluorescence; series mostly up to 79.9 µM; activity change, negative = inhibition: at the top concentration;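 further: 0% = enzyme with vehicle and -100% = no enzyme basal signal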
Text: NIH Chemical Genomics Center [NCGC] NIH Molecular Libraries Probe Production Centers Network [MLPCN] MLPCN Grant: R03 MH084841-01 Assay Submitter (PI): Wei Zheng NCGC Assay Overview: Alpha-glucosidase is responsible for the hydrolysis of terminal, non-reducing 1,4-linked alpha-D-glucose residues, which releases alpha-D-glucose. It is a lysosomal hydrolase that is required for the degradation of a small percentage (1-3%) of cellular glycogen in humans. Deficiency of this enzyme results in glycogen-storage disease type II (GSDII), also referred to as Pompe disease, an autosomal recessive disorder. Structurally normal glycogen is accumulated in the lysosomes and cytoplasm in affected patients, primarily in muscle tissues. Excessive glycogen storage within lysosomes may interrupt normal functioning of other organelles and leads to cellular injury. In turn, this leads to enlargement and dysfunction of the entire organ involved (eg: cardiomyopathy and muscle weakness). It has been reported that the improper folding and trafficking of alpha-glucosidase resulting from genetic mutations may account for a significant number of Pompe patients. […] We optimized this alpha-glucosidase assay in 1536-well plate format for identification of novel small molecule inhibitors or activators with structures other than the sugar analogs in order to develop new pharmacological chaperones. In particular, this assay is directed towards discovering compounds active in a more natural setting, tissue homogenate, that may have been missed by screens of the purified enzyme under more stringent conditions.
NCGC Assay Protocol Summary: This is a fluorogenic enzyme assay with 4-methylumbelliferyl-alpha-D-glucopyranoside as the substrate and human spleen homogenate containing alpha-glucosidase as the enzyme preparation. Upon hydrolysis of this fluorogenic substrate, the resulting product, 4-methylumbelliferone (which excites at 365 nm and emits at 440 nm) can be detected by a fluorescence plate reader. Data were normalized to the controls for basal activity (without enzyme) and 100% activity (with enzyme). The AC50 values were determined from concentration-response data modeled with the standard Hill equation. Assay buffer: 50 mM citric acid (titrated with potassium phosphate to pH 5.0), 0.01% Tween-20 (pH 5.0 is an optimal condition for this enzyme assay) 1536-well assay protocol for the alpha-glucosidase from human spleen homogenate: (1) Add 2 ul/well spleen homogenate (1 ug) (2) Add 23 nL compounds in DMSO solution. The final titration was 0.5 nM to 58 uM. (3) Add 2 ul of substrate (1 mM final) (4) Incubate at 37 C for 40 min (5) Add 2 ul stop solution (1M NaOH and 1M Glycine mixture, pH 10) (6) Detect the assay plate in a ViewLux plate reader (PerkinElmer) with Ex=365 nm and Em=440nm. Keywords: Alpha-glucosidase, Pompe Disease, pharmacological chaperone, chaperone therapy, high throughput screening, alpha-glucosidase inhibitor, MLSMR, MLSCN, NIH Roadmap, qHTS and NCGC

Activity change, negative = inhibition, inactive:
BrC1C(Br)C(Br)C(Br)C(Br)C1Br (stereo not drawn) 5.06%, CCCC(Cl)CCCC(Cl)CCC(Cl)CCC(Cl)CCC(Cl)CCCC(Cl)CCC (stereo not drawn) -7.48%, O=C(NC(CC(=O)N1CCN(c2ccccc2)CC1)c1ccccc1)c1ccccc1Cl (stereo not drawn) -4.71%, CC1(C)Cc2cccc(OCC(=O)N3CCN(c4ccc([N+](=O)[O-])cc4)CC3)c2O1 -6.17%, O=C1C2C(c3ccccc3)CC=CC2C(c2ccoc2)N1Cc1ccccc1 (stereo not drawn) -8.93%, COC(=O)CCc1ccccc1S(=O)(=O)N(CCC(=O)OC)Cc1ccccc1 3.68%, C=CCSC(CC)(CC)C(N)=O 0.0084%, C/C(=N\NC(=S)Nc1ccc(C)cc1)c1cc2ccccc2o1 10.6%, O=C(OCC(COC(=O)c1ccccc1)(COC(=O)c1ccccc1)COC(=O)c1ccccc1)c1ccccc1 -1.65%, Nc1nc2c(ncn2[C@@H]2O[C@H](COP(=O)(O)OP(=O)(O)OP(=O)(O)O)[C@@H](O)C2O)c(=O)[nH]1 (stereo partly drawn) 1.86%, C[C@H]1CCC[C@@]2(C)CCCC[C@]12O -4.13%, CCC(C(=O)Nc1ccc(C(C)C)cc1)c1ccccc1 (stereo not drawn) -5.23%, COc1ccc(C2/C=C\CN(C(=O)c3ccc(C)cc3)C(Cc3ccccc3)C(=O)N2Cc2ccc(F)cc2)cc1 (stereo not drawn) -1.47%, CC(C)CC(COCc1ccc(Cl)cc1)N1CCN(C(=O)c2ccc(C(F)(F)F)cc2)CCC1=O (stereo not drawn) -1.89%, COc1ccc(C(CCN2CCOCC2)c2c(OC)cc(OC)c3c2OC(=O)CC3c2ccc(OC)cc2)cc1 (stereo not drawn) -1.9%, Cc1ccc(Nc2nc(C)cc(C)c2C(N)=O)cc1 -2.03%, O=C(CN1C(=O)NC(Cc2ccccc2)(Cc2ccccc2)C1=O)NCC1CCCCC1 0.793%, C=C1CCN(C(CC(C)C)C(=O)NCc2cc(OC)c(OC)c(OC)c2)S(=O)(=O)c2ccccc21 (stereo not drawn) -1.04%, CCOC(=O)C(=CNNc1ccsc1C(=O)OC)C(=O)OCC 4.66%, CCCCN(CC)CCNC(=O)CCNC(=O)Cn1ccc2ccccc2c1=O -7.84%, O=C(CCCc1ccccc1)NCc1ccccc1 0.497%, COC(=O)c1c(C)[nH]c(C(=O)/C=C/c2ccc(Cl)cc2)c1C 2.56%, O=c1ccn([C@@H]2O[C@H](COP(=O)(O)OP(=O)(O)OP(=O)(O)O)[C@@H](O)[C@H]2O)c(=O)[nH]1 1.76%, COCOc1cc(OC)ccc1C(=O)/C=C/c1ccc([N+](=O)[O-])cc1 -9.06%, CC(C)CO -4.92%, CC(=O)Nc1ccc(S(=O)(=O)N2N=NC3C2C2CC4C3(CN(C(=O)OC(C)(C)C)S4(=O)=O)O2)cc1 (stereo not drawn) -4.01%, O=C(CCN1CCCCC1)N=Nc1c(O)[nH]c2ccccc12 1.76%, CC(=O)OCC(NC(=O)C(Cc1ccccc1)NC(=O)OC(C)(C)C)C1OC(n2ccc(=O)[nH]c2=O)C(OC(C)=O)C1OC(C)=O (stereo not drawn) 3.72%, COc1ccc(NC(=O)c2sc(N3CCOCC3)nc2-c2ccccc2)c(OC)c1 -8.66%, S=C(NNC(=S)NC1CC2CCC1C2)NC1CC2C=CC1C2 (stereo not drawn) 7.45%, O=S(O)S(=O)(=O)O -1.43%, COc1ccc(-c2ccc(OC)c(C3C4C=CCC(C)C4C(=O)N3Cc3ccccc3)c2)cc1C (stereo not drawn) -0.333%, COC(=O)c1ccc([C@@H](O)[C@H](C)C(=O)CC(=O)OC(C)(C)C)cc1 -10.4%, O=C(Cc1c[nH]c2ccccc12)N/N=C/c1cccc(F)c1 -8.44%, CCN(CC)CCNCc1ccc(OCc2ccc(Cl)nc2)c(OC)c1 -0.785%, N#CC1=C(N)Oc2[nH]c(=S)[nH]c(=O)c2C12C(=O)Nc1ccccc12 (stereo not drawn) -1.33%, C/C(=N\NC(=O)c1cc2c(s1)CCC(C)C2)c1cccnc1 (stereo not drawn) 0.124%, O=C(Nc1cccc(CCc2ccccn2)c1)c1ccc(Cl)cc1 3.21%, C=C1/C(=C\C=C2\CCCC3(C)C2CCC3C(C)/C=C/C(O)C2CC2)CC(O)CC1O (stereo not drawn) 4.41%, Clc1ccc(C2=CSC3=Nc4cccc5cccc(c45)N23)cc1 1.96%, CCOc1ccc(CN2CCN(Cc3ccc(C)o3)CC2CCO)cc1 (stereo not drawn) -3.3%, COc1ccc(NC(C(=O)Nc2cccc(C(C)=O)c2)c2ccccc2)cc1 (stereo not drawn) -8.55%, N#CCC(=O)N/N=C/c1ccc(SCC(=O)Nc2ccccc2)o1 -3.71%, O=C(O)c1ccc(/C=C2/SC(=S)N(c3cccc(C(F)(F)F)c3)C2=O)cc1 -6.48%, O=c1cc(-c2ccc(O)cc2)oc2c(-c3cc(-c4cc(=O)c5c(O)cc(O)cc5o4)ccc3O)c(O)ccc12 5.22%, COc1ccc([N+](=O)[O-])cc1NC(=O)C(C)OC(=O)C1c2ccccc2Oc2ccccc21 (stereo not drawn) -3.57%, Cc1cc(C)nc(NS(=O)(=O)c2ccc(N/C=C\C(=O)c3cccs3)cc2)n1 -0.279%, CC(=O)N1CC[n+]2c(-c3ccc([N+](=O)[O-])cc3)csc21 2.47%
